Compound activity from PubChem.
BAZ2B block: BAZ2B (human) inhibition | AlphaScreen BAZ2B-H3K14Ac peptide displacement | Potency, µM (highest dose often 114 µM), inactives show top-dose activity change, negative = inhibition, most hits filed as inhibitors | 4.4% of 360,000 active | AID 504333; note: % is set by controls: 0 for no effect and ±100 for the full control effect; nearly all actives have a fitted effect of over 60% in size
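Complex of BAZ2B and biotin-H3K14Ac (50 nM apiece) forms over 30 min at RT, then faces library compounds up to 110 uM for another 30 min; AlphaScreen beads added, 20 min dark incubation, luminescence read.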
G9a inh: blocks human histone lysine methyltransferase G9a. Q96KQ7. G9a H3K9 monomethylation, AlphaScreen, 2 h. 8.8% of 350,000 active. AID 504332. Potency, µM (doses to about 102 µM), without a hit: top-dose activity, negative = inhibition, actives largely listed as inhibitors; note: % is set by controls: 0 for no effect and ±100 for the full control effect; nearly all actives have a fitted effect of over 75% in size
Target sequence (Q96KQ7 913-1193 limits assumed): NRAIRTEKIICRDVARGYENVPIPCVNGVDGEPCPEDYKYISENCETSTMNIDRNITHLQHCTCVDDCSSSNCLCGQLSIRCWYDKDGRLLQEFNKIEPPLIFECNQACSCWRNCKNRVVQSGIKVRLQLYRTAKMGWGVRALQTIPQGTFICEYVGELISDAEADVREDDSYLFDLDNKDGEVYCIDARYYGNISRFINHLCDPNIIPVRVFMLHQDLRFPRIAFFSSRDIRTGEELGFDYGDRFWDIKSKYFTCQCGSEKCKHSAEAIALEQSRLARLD
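AlphaScreen read-out: biotin-H3K9 peptide (500 nM) methylation by 20 nM enzyme with 20 uM SAM, 2 h at room temperature after 15 min compound preincubation; anti-monomethyl H3K9 antibody plus donor/acceptor beads, 10 min dark.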
L3MBTL1 inh: blocks human L3MBTL1. Q9Y468. AlphaScreen L3MBTL1–H3K9me1 peptide binding. Potency, µM (titrated, usually from 57.1 µM), for inactives: at the top dose activity, negative = inhibition, most hits filed as inhibitors. 0.66% of 230,000 active; note: % is set by controls: 0 for no effect and ±100 for the full control effect; nearly all actives have a fitted effect of over 60% in size
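Read-out is AlphaScreen signal from streptavidin donor and nickel chelate acceptor beads (10 ug/mL final each) bridging L3MBTL1 (50 nM) and biotinylated K9-monomethylated H3(1-15) peptide (75 nM), after 30 min compound exposure at room temperature.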
JMJD2A Tudor inh: JMJD2A Tudor domain (human) inhibition. O75164. AlphaScreen JMJD2A-Tudor / H3K4me3 peptide binding. Potency, µM (titrated, usually from 114 µM), for inactives: at the highest dose activity change, negative = inhibition, hits mostly inhibitors. 4.4% of 390,000 active. AID 504339; note: % is set by controls: 0 for no effect and ±100 for the full control effect; nearly all actives have a fitted effect of over 50% in size
HP1b chromo inh: HP1-beta chromodomain-methylated histone interaction inhibition; P83916; 0.56% of 390,000 active; Potency, µM (doses to about 114 µM), without a hit: at the top dose activity change, negative = inhibition, most hits filed as inhibitors; AlphaScreen HP1-beta / biotin-H3K9me3 peptide binding; AID 540317; note: nearly all actives have a fitted effect of over 70% in size
Target sequence (P83916 whole entry, looked up): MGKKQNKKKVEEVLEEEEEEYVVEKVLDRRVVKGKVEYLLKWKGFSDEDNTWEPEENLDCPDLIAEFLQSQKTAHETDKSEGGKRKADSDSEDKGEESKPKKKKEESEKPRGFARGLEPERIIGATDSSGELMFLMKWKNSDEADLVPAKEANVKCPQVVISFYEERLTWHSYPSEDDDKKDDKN
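HP1-beta protein (50 nM final) preincubated 30 min at room temperature with biotinylated H3(1-18)K9me3 peptide (50 nM) in PBS pH 7.4, 0.01% Tween-20, then compound added for 30 min. AlphaScreen streptavidin donor/nickel chelate acceptor beads (10 ug/mL final), 30 min dark, luminescence read.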
Sfp inh: blocks B. subtilis Sfp PPTase activity; Biochemical Sfp PPTase activity, qHTS; Potency, µM, for inactives: largest response in the series, negative = inhibition, usual class: inhibitors; 3.5% of 310,000 active; AID 1490;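 note: the enzyme is Sfp with the accession as filed and its product quenches rhodamine fluorescence; 0% = enzyme reaction without inhibitor and -100% = no enzyme wells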
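Fluorescence-quenching assay: 15 nM Sfp-PPTase preincubated 15 min at room temperature with compound, then 5 uM rhodamine-CoA and 12.5 uM BHQ-2-labelled YbbR peptide added. Fluorescence (ex 525/em 598 nm) read at start and after 30 min; difference gives rate.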
* marks the source's active call; other numbers are inactive results; ? = inconclusive; . = no result given; ! = not confirmed by another sample; [ ] = dose if it differs, or a comment. The list is not random: actives were taken first. Their share in the collection is about 12%. Calls come from the whole dose curve; as a rule, active = well fitted curve in the direction sought with a large enough effect; inconclusive = small, poorly fitted or top-dose-only effect, or another doubt; inactive = no such curve, though single readings can be large; an effect the other way counts as inactive or inconclusive. Potency is the fitted concentration of half-maximal effect.

SMILES | BAZ2B block | G9a inh | L3MBTL1 inh | JMJD2A Tudor inh | HP1b chromo inh | Sfp inh
Cc1ccc(Nc2ccc(N)cc2S(=O)(=O)O)cc1 | ? | 32µM* | ? | -31% | -1% | 10%
CCN(CC)C(=O)Cn1c(=O)n(Cc2ccc(C(=O)NCCc3ccc(OC)c(OC)c3)cc2)c(=O)c2ccccc21 | -1% | 11%[59 µM] | . | -13% | 17% | .
O=C(NCCCCc1ccccc1)c1nn(-c2ccccc2)nc1CO | 26% | 35%[59 µM] | . | 19% | 56% | .
O=c1[nH]ccc2c(O)cccc12 | . | 25µM*! | . | -18% | 4% | .
CC(C)C[C@@H](CC(=O)N[C@@H](CCC(=O)O)CC(=O)O)NC(=O)[C@@H]1CNCC[C@H]1NC(=O)C[C@@H](NC(=O)C[C@H](CO)NC(=O)[C@@H]1CNCC[C@H]1N)C(C)C | . | . | . | . | . | -4%
Nc1[nH]c(=O)nc(Nc2ccccc2)c1N=O | . | . | . | 35µM* | 34% | .
Cc1oc2ccccc2c1CC(=O)NCCCN(C)C | ? | 50µM* | . | -21% | 59% | 8%
CNc1nnc(-c2ccc(N(C)C)cc2)s1 | 3% | 7.9µM* | -8% | -24% | 22% | -6%
CCc1ccc(C(=O)O)cc1 | -4% | -3% | 4% | -1% | 21% | 25%
COC(=O)CC1Oc2ccc(C)cc2-n2cc(-c3ccc(C)cc3)nc21 (stereo not given) | 50µM* | ? | . | -29% | 7% | .
COc1cccc(CNC(=O)COCc2cc(-c3ccc4c(c3)OCO4)on2)c1 | -4% | -5%[59 µM] | . | -9% | 17% | .
COC(=O)C1=C(C(=O)OC)[C@@H]2N(C)c3ccc(OC)cc3[C@@]23C[C@@H](C(=O)OC)N(S(=O)(=O)c2ccc(C#N)cc2)C3=N1 | . | . | . | . | . | 7%
CCCCN(C)CCCNC(=O)Cn1ncc2c3ccccc3n(Cc3cccc(Cl)c3)c2c1=O | -12% | -38%[59 µM] | . | -20% | 2% | .
N#Cc1nc(NC2CCCC2)c2ncn(-c3cc(F)cc(F)c3)c2n1 | . | . | . | 8% | . | .
O=C1c2cccc(NCCNCCO)c2C(=O)c2cccc(NCCNCCO)c21 | . | . | . | 35µM* | ? | .
CC1CCN(S(=O)(=O)c2ccc(Cl)cc2)CC1 | 48% | 13%[59 µM] | 10% | -4% | 33% | -4%
COc1ccc(CNCCC(c2ccc(OC)cc2)c2ccccc2OC)cc1 (stereo not given) | -15% | 16% | . | -25% | 52% | -2%
COc1ccc(N2CCN(C(=O)COC(=O)c3oc4ccccc4c3C)CC2)cc1 | ? | ? | -24% | ? | -17% | .
CC(=O)N[C@H]1CSSC[C@@H](C(=O)N2CCC[C@H]2C(=O)N2CCC[C@H]2C(=O)N[C@@H](CCCCN)C(=O)N[C@@H](CC(=O)O)C(N)=O)NC(=O)CNC(=O)[C@H](Cc2c[nH]c3ccccc23)NC(=O)[C@H](CCCNC(=N)N)NC(=O)[C@@H](Cc2ccc(Cl)c(Cl)c2)NC(=O)[C@H](Cc2cnc[nH]2)NC(=O)[C@H](CCC(=O)O)NC1=O | . | . | . | . | . | 17%
Cc1cccc(OCCNc2cc(N3CCN(CCO)CC3)ccc2[N+](=O)[O-])c1 | ? | 45µM* | -6% | ? | -28% | -10%
CCOc1ccc(/C=C2\SC(=S)N(N3C(=O)C4CC4C3=O)C2=O)cc1 (stereo not given) | -25% | 40µM* | . | ? | -21% | -27%
O=C1CC(c2ccc(Cl)cc2)Sc2nc(-c3ccc(F)cc3)nn21 (stereo not given) | 0% | -6%[59 µM] | . | -2% | 30% | .
O=C(CSc1nnc(-c2ccccc2Cl)o1)N1CCCCC1 | -6% | ? | 5% | -11% | 55% | 7%
Cc1ccc(Cl)cc1NS(=O)(=O)c1cc2c(cc1Cl)CCC(=O)N2 | . | . | . | -18% | . | .
C=CCOc1ccc(CN(C)CC(=O)Nc2ccccc2[N+](=O)[O-])cc1 | . | 14µM* | ? | 13µM* | ? | ?
SMILES | BAZ2B block | G9a inh | L3MBTL1 inh | JMJD2A Tudor inh | HP1b chromo inh | Sfp inh
CCOC(=O)C1(Cc2cccc(OC)c2)CCCN(Cc2nccn2CC)C1 (stereo not given) | -24% | -4% | -17% | -21% | 12% | 11%
COCCn1nnnc1C(c1ccc2ncccc2c1)N1CCc2ccccc21 (stereo not given) | -36% | 50µM* | -10% | -23% | 11% | 12%
C=CCOc1ccc(C=NNc2ccc(S(=O)(=O)Nc3ccccc3C(=O)O)cc2[N+](=O)[O-])cc1OC | . | . | -27% | 16µM* | ? | .
CCCCCCCCS(=O)CCC(=O)O (stereo not given) | -9% | 22µM* | . | 1% | 39% | 5%
Cc1ccc(-c2cc(C(=O)O)n[nH]2)o1 | -5% | -4%[12.7 µM] | 5%[11.4 µM] | 25µM* | 14% | -6%
COc1ccc(N=c2scc(-c3ccc(OC)cc3)n2CCO)cc1 | 32µM* | ? | -27% | ? | ? | 9%
Cc1cc(C)c2nc(NC(=O)c3ccc(S(=O)(=O)N4CCc5ccccc54)cc3)sc2c1 | -13% | -7%[59 µM] | . | -21% | 15%[57 µM] | .
N#C/C(=C\c1ccc(OCc2ccccc2)cc1)C(N)=O | 1% | -28% | . | 14µM* | ? | -19%
N#Cc1nc(Cc2ccccc2)oc1N1CCN(c2ccccc2)CC1 | 10µM* | ? | ? | 28µM* | 14µM* | -6%
Cc1ccccc1NC(=O)Cc1nc(COC(=O)C(C)C)cs1 | -11% | ? | . | -6% | 26% | 1%
COc1cccc(NC(=S)NCCc2ccccn2)c1 | 56µM* | 28µM* | 1% | -14% | 21% | ?
O=C1NC(=O)C2C3C=CC(C3)C12 (stereo not given) | . | 10%[12.7 µM] | . | . | . | 10%
CC(=O)Oc1ccc(/C=C2/SC(=S)N(Cc3ccccc3)C2=O)cc1 | 3.5µM* | ? | . | ? | ? | 8%
CCN1CCN(c2ccc(S(=O)(=O)N3CCCCC3)cc2NC(=O)Cc2ccccc2F)CC1 | 7% | ? | -7% | -30% | 1% | .
CCC1CN(C(=O)Nc2ccccc2C(F)(F)F)c2ccccc2S1 (stereo not given) | -36% | -18%[59 µM] | . | ? | 0% | .
COc1ccc(CCn2c(=S)[nH]c3cc(C(=O)N4CCOCC4)ccc3c2=O)cc1OC | -26% | 8.9µM* | . | -22% | 16% | -18%
